# Data taken from PubChem BioAssay (EPA / NIEHS).
# Activity calls are given as the source filed them. How the source made its calls: active means hit-call score of the fitted dose curve at least 0.9, where 1 is the maximum; inactive means score below 0.9.
# Assay: ATG_GATA_CIS: Attagene CIS-FACTORIAL HepG2 Assay for human GATA Binding Protein (AID 2282944)
# Settings: HepG2 GATA cis-element reporter, Attagene multiplex mRNA; actives raise or lower the signal
# Experimental: ATG_CIS is a cell-based, multiplexed-readout assay that uses HepG2, a human liver cell line, with measurements taken at 24 hours after chemical dosing in a 24-well plate.ATG_GATA_CIS is one of 52 assay component(s) measured or calculated from the ATG_CIS assay. It is designed to make measurements of mRNA induction, a form of inducible reporter, as detected with fluorescence intensity signals by Reverse transcription polymerase chain reaction (RT-PCR) and Capillary electrophoresis technology.Data from the assay component ATG_GATA_CIS was analyzed into 1 assay endpoint. This assay endpoint, ATG_GATA_CIS, was analyzed with bidirectional fitting relative to DMSO as the negative control and baseline of activity. Using a type of inducible reporter, measures of mRNA for gain or loss-of-signal activity can be used to understand the reporter gene at the transcription factor-level as they relate to the gene GATA1. Furthermore, this assay endpoint can be referred to as a primary readout, because this assay has produced multiple assay endpoints where this one serves a reporter gene function. To generalize the intended target to other relatable targets, this assay endpoint is annotated to the dna binding intended target family, where the subfamily is GATA proteins.
# Human liver HepG2 cells are transiently transfected with multiple reporter transcription units (MRTUs) in 6-well plates using FuGene 6 reagent (Roche; 3 ml FuGene/1 mg DNA). The MRTU constructs are regulated by a cis-regulating element (promoter). […] A major difference between the CIS and TRANS system is that in CIS activities of endogenous TFs are measured, whereas the TRANS assay evaluates changes in activities of exogenous, chimeric NR-Gal4 proteins. […] At the end of 24 hour incubation, total RNA was isolated using TriZol reagent (Invitrogen). The isolated RNA is then reverse-transcribed using oligo(dT) primer and Mo-MLV reverse transcriptase (Invitrogen) with DNAse I (Ambion) treatment for 30 min. The one-tenth of the produced cDNA was amplified by PCR using Taq DNA polymerase (Invitrogen) and two reporter sequence-specific primers. The PCR products were fluorescently labeled by primer extension with 6-arboxyfluorescein (6-FAM) 5'-labeled reporter sequence-specific primer (2 min at 95 C, 20 s at 68 C and 10 min at 72 C) and these products were digested with 5U of HpaI (New England Biolabs) for 2h at 37 C. The fragments were purified using Qiaquick PCR columns (Qiagen), analyzed on an ABI 3130xL genetic analyzer (Applied Biosystems) with peak positions identified by using a set of X-rhodamine (ROX)-labeled MapMarker1000 molecular weight standards (BioVentures). The raw capillary electrophoresis data was processed using Attagraph software (Attagene).
row,Compound,outcome
1,CC1=C(C(=O)Nc2ccccc2)S(=O)(=O)CCO1,inactive
2,O=[N+]([O-])c1ccc(Cl)c(Cl)c1,inactive
3,CCCCN(CCCC)N=O,inactive
4,CCOP(=S)(OCC)SCS(=O)(=O)CC,inactive
5,CCOP(=S)(OCC)SCSCC,inactive
6,O=S(=O)(c1ccc(O)cc1)c1ccc(O)cc1,inactive
7,CC(=O)CCc1ccc2c(c1)OCO2,inactive
8,OCC(F)(F)OC(F)(F)C(F)(F)OC(F)(F)C(F)(F)OC(F)(F)CO,inactive
9,c1nc[nH]n1,inactive
10,CCN(CC)c1ccccc1,inactive
11,NC(=O)C(F)(F)C(F)(F)F,inactive
12,CCN(CC)C1CCCCC1,inactive
13,CCC(C)(C)c1ccc(O)cc1,inactive
14,CC(Cc1ccc(OCC(=O)O)cc1)NCC(O)c1csc(C(F)(F)F)n1 (stereo not given),inactive
15,O=C(O)C(F)(OC(F)(F)C(F)(F)C(F)(F)F)C(F)(F)F (stereo not given),inactive
16,C=CC(=O)OCC(CC)(COC(=O)C=C)COC(=O)C=C,inactive
17,OCC(F)(F)OC(F)(F)C(F)(F)OC(F)(F)C(F)(F)OC(F)(F)F,inactive
18,Oc1ccc(I)cc1,inactive
19,O=S(=O)(F)C(F)(F)C(F)(F)C(F)(F)C(F)(F)C(F)(F)C(F)(F)C(F)(F)C(F)(F)F,inactive
20,ClC1=C(Cl)C2(Cl)C3C(Cl)C(Cl)CC3C1(Cl)C2(Cl)Cl (stereo not given),inactive

row,Compound,outcome
1,O=S1(=O)OCC2C(CO1)C1(Cl)C(Cl)=C(Cl)C2(Cl)C1(Cl)Cl (stereo not given),inactive
2,ClC(Cl)c1ccccc1,inactive
3,CCCCOCCOP(=O)(OCCOCCCC)OCCOCCCC,inactive
4,CCCCN(CC)C(=O)SCCC,inactive
5,O=C(O)CF,inactive
6,OCC1CO1 (stereo not given),inactive
7,CCCCN(CCCC)SN(C)C(=O)Oc1cccc2c1OC(C)(C)C2,inactive
8,O=C(O)C(F)(F)OC(F)(F)C(F)(F)OC(F)(F)C(=O)O,inactive
9,CN(C)C(=O)Cl,inactive
10,c1ccc2c(c1)Nc1ccccc1S2,inactive
11,O=C(O)C=CC(F)(C(F)(F)F)C(F)(F)F,inactive
12,CC(O)C#N (stereo not given),inactive
13,Cc1ccc(O)cc1C,inactive
14,CCCCc1ccccc1,inactive
15,CC1(C)CN=C(NN=C(/C=C/c2ccc(C(F)(F)F)cc2)/C=C/c2ccc(C(F)(F)F)cc2)NC1,inactive
16,FC(F)(F)c1ccc(Cl)cc1,inactive
17,CNC(=O)Oc1ccc(N(C)C)c(C)c1,inactive
18,CSC(C)(C)C=NO,inactive
19,Nc1ccc2ccccc2c1,inactive
20,OCC(F)(F)OC(F)(F)C(F)(F)OC(F)(F)CO,inactive
